# Measured values taken from PubChem BioAssay AID540256 (National Center for Advancing Translational Sciences (NCATS), 2011).
# Screen size: about 300,000 compounds; about 3,700 (1.2%) were called active. Another 20% or so got no clear call; they are omitted. The sample holds actives, similar compounds and a random draw of the others, so the mix is not that of the screen. A number with no mark means an inactive call. Calls follow the shape of the full dose curve; tested in HEK293 cells.
# Test: qHTS for Inhibitors of binding or entry into cells for Lassa Virus; also: nearly all actives have a fitted effect of over 50% in size
# Details: Lassa virus pseudotype entry inhibition, cell reporter; series mostly up to 37.9 µM; activity change, negative = inhibition: at the top concentration
# % is scaled to controls: 0 for no effect and ±100 for the full control effect; potency is read from the fitted curve at half-maximal effect.
Structure (SMILES),"activity change, negative = inhibition",Potency
O=C(Nc1ncccc1O)c1ccc(S(=O)(=O)N2CCCC2)cc1,-16.6%,–
C/C(=N\NC(=O)c1ccccc1F)c1ccccn1,–,7.08 µM (active)
CCc1noc(C)c1C(=O)N1CCCC(N2CCN(c3ccc(F)cc3)CC2)C1 (stereo unspecified),5.55%,–
CCn1nnc2cc(C(=O)Nc3ccc(C(=O)OC(C)C)cc3)ccc21,2.93%,–
CC(C)Oc1ccc(NC(=O)c2cc3ccccc3o2)cc1,8.89% [at 46.1 µM],–
C/C(=N\NC(=O)c1cc(-c2ccc(O)cc2)nc2ccccc12)c1cccnc1,22.7%,–
Cc1oc(-c2ccccc2)nc1Cn1c(SCc2cccc(C(F)(F)F)c2)nc2cccnc21,-28.6% [at 46.1 µM],–
CC(=O)/C(=N\Nc1ccc(Cl)cc1Cl)Sc1cccc2cccnc12,–,11.2 µM (active)
CS(=O)(=O)c1ccc(-c2nnc(NC(=O)c3ccc4c(c3)OCCO4)o2)cc1,-1.29% [at 46.1 µM],–
CCN1CCN(C(=O)c2ccccc2N(C)S(=O)(=O)c2ccc(C)cc2)CC1,-16.6%,–
CC(C)NC(=O)c1ccc(Cl)cc1Cl,12.8% [at 46.1 µM],–
Cc1ccc(CSCC(=O)N(C)CC(=O)Nc2ccc(C)cc2)cc1,-9.1%,–
COC(=O)c1cc2nc(-c3ccccc3)cc(C(F)(F)F)n2n1,-5.23%,–
COc1ccc(-c2cn3nc(N4CCC(C(=O)Nc5cccc(C)c5C)CC4)sc3n2)cc1,18.7% [at 46.1 µM],–
Cc1cccc(NS(=O)(=O)c2ccc(C(=O)NCC(C)(C)N3CCOCC3)cc2)c1C,-18.3%,–
O=C(Nc1ncccc1O)c1ccc(C(=O)c2ccccc2)cc1,1.16%,–
CCOc1cc(N2CCOCC2)c(OCC)cc1NC(=O)c1cc(C)nc2ccccc12,13.1%,–
O=C(/C=C/c1ccccc1)c1ccccc1O,-11.3%,–
CCNC(=S)N1CCN(c2ncccn2)CC1,3.81%,–
O=C(O)c1cnn2c(C(F)(F)F)cc(-c3ccccc3)nc12,4.58%,–
Cc1nc(C)c(C(=O)N(c2ccc(C)c(C)c2)C(C(=O)NCc2ccco2)c2ccccc2)s1 (stereo unspecified),–,4.61 µM (active)
O=C(CC(O)(C(F)(F)F)C(F)(F)F)Nc1ccc(Cl)c(Cl)c1,–,4.61 µM (active)

Structure (SMILES),"activity change, negative = inhibition",Potency
CC(=O)Nc1cccc(NC(=O)c2c(-c3ccccc3)noc2C)c1,-0.808%,–
CN(c1ccccc1)S(=O)(=O)c1cccc(NC(=O)Cc2ccc(Cl)cc2)c1,–,8.91 µM (active)
CN1CCN(CCCCOc2cccc3ccccc23)CC1,-3.92% [at 46.1 µM],–
Cc1ccc(S(=O)(=O)NCCC(=O)OCC(=O)N(C)c2ccccc2)cc1,6.99% [at 46.1 µM],–
Cc1ccc(OC(=O)c2cc3ccccc3o2)cc1,-5.21%,–
Cc1ccc2c(=O)cc(C(=O)Nc3sc4c(c3C(=O)NCc3cccnc3)CCCC4)oc2c1,-15.3% [at 46.1 µM],–
CCCCOc1ccc(N(CC(=O)NCC2CCCO2)C(=O)CCC(=O)Nc2cc(C)ccn2)cc1 (stereo unspecified),–,23.1 µM (active)
COc1ccc(OC)c(NC(=O)c2sc3nc(C)cc(C)c3c2N)c1,4.31% [at 46.1 µM],–
CCOC(=O)C1CCCN(C(=O)C2CCN(S(=O)(=O)c3ccc(Cl)c(C(F)(F)F)c3)CC2)C1 (stereo unspecified),-19.3%,–
COC1=CC(=O)OC(c2ccc(OC)cc2)C1 (stereo unspecified),-0.152% [at 46.1 µM],–
CCOc1cc(C(=O)NCCc2csc3nc(-c4ccc(C)cc4)nn23)cc(OCC)c1OCC,12.3% [at 46.1 µM],–
CN(C)S(=O)(=O)c1cccc(NC(=O)COC(=O)C2(c3ccccc3F)CCCC2)c1,–,4.11 µM (active)
Cc1noc(NS(=O)(=O)c2ccc(N/C=C/C(=O)c3ccccc3)cc2)c1C,1.23%,–
CCC(=O)N1CCN(c2ccccc2NC(=O)COc2cccc(C)c2C)CC1,-25.8%,–
C(=N\Nc1ccc2ccccc2n1)/c1ccc2c(c1)OCO2,–,2.24 µM (active)
CC(=NNC(=S)N1CCCCCC1)c1ccccn1,–,0.316 µM (active)
NC(=O)c1ccccc1N(Cc1ccccc1)S(=O)(=O)c1ccccc1,-13.9% [at 46.1 µM],–
COCC(C)n1c(SCC(=O)NC2CCCCC2C)nc2ccccc2c1=O (stereo unspecified),-23.2%,–
Cc1c(NC(=O)C(C)OC(=O)c2c3c(nc4ccccc24)CCC(C)C3)c(=O)n(-c2ccccc2)n1C (stereo unspecified),9.02%,–
COc1ccc(C(=O)Nc2ccccc2C(=O)NCc2ccco2)cc1,-0.689% [at 46.1 µM],–
COc1ccc(N2CCN(S(=O)(=O)c3cc4c5c(c3)C(C)C(=O)N5CCC4)CC2)cc1 (stereo unspecified),-23.8%,–
COc1ccccc1C(=O)c1ccccc1C(=O)c1ccccc1,-0.819% [at 46.1 µM],–

Structure (SMILES),"activity change, negative = inhibition",Potency
COc1ccc(Cn2c(C(=O)O)c(CNCCc3cccs3)c3ccc(OC)cc32)cc1,-13.2% [at 46.1 µM],–
CC(Nc1nc(C(F)(F)F)nc2ccccc12)c1cccs1 (stereo unspecified),-11.1%,–
O=c1oc2ccccc2cc1-c1cn(-c2ccccc2)c(=S)[nH]1,–,0.891 µM (active)
O=C1CC(c2ccccc2)C(c2ccccc2)=NN1 (stereo unspecified),1.55% [at 46.1 µM],–
O=[N+]([O-])c1cc(S(=O)(=O)Nc2cccc(Cl)c2)ccc1N=Nc1c(O)[nH]c2ccccc12,–,11.2 µM (active)
O=C(Nc1ccc2ccccc2c1)Nc1ccc2snnc2c1,–,12.6 µM (active)
CCOC(=O)CCC(NC(=O)c1ccc(CNc2nc3cc(C(F)(F)F)ccc3nc2C(=O)OCC)cc1)C(=O)OCC (stereo unspecified),-7.13%,–
O=[N+]([O-])c1ccc(C=NN=Cc2ccc([N+](=O)[O-])cc2)cc1,11.1% [at 46.1 µM],–
Cn1cc(C2OC(=O)c3ccccc32)c2ccccc21 (stereo unspecified),-3.46% [at 46.1 µM],–
Cc1ccc(NC(=O)c2ccc3[nH]c(C)cc(=O)c3c2)c(C)c1,11.7% [at 46.1 µM],–
Cc1ccc(C(=O)NC2CCC2)cc1-c1ccc(C(=O)NCC2CC2)cc1,–,11.2 µM (active)
Cc1ccc(NC(=S)NC(=O)c2ccc(-c3ccccc3)cc2)cc1,-8.74%,–
NC(CSC1(c2ccccc2)c2ccccc2-c2ccccc21)C(=O)O (stereo unspecified),27.2%,–
CC(C)c1ccc(C=NNc2ccc([N+](=O)[O-])cn2)cc1,-28.7% [at 46.1 µM],–
N#CC1(Nc2ccc(-c3ccc(Cl)cc3)cc2)CCCC1,2.66% [at 46.1 µM],–
COCCN(CCOC)C(=S)Nc1ccccc1Cl,-7.1%,–
Cc1ccc(NC(=O)CSc2nn3c(=O)c(C)nnc3s2)cc1Cl,13.1%,–
CC(=O)OCC(=O)C1(O)CCC2C3CC(C)C4=CC(=O)CCC4(C)C3C(O)CC21C (stereo unspecified),-11.5% [at 46.1 µM],–
c1ccc2c(c1)C(=NC1CCCCC1)NC2=NC1CCCCC1,–,13 µM (active)
COc1ccc(CCNC(=S)N2CCN(S(=O)(=O)c3ccc(Cl)cc3)CC2)cc1,0.0467%,–
CN1CCN(c2ccc(S(=O)(=O)Nc3ccccc3)cc2[N+](=O)[O-])CC1,-6.99%,–
O=C(Nc1ccccc1Cl)c1ccc2nsnc2c1,1.68%,–
